LGR2 inh = blocks bursicon-induced cAMP signaling via Drosophila LGR2; 0.35% of 380,000 active; inhibition, % at 9.99 µM; HEK293 LGR2, CRE-luciferase, bursicon-stimulated, 4 h;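 active = drop in luminescence signal, shown as inhibition above about 50% in the replicate tests, limit read from the data, passing the limit was not always enough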;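 also: agonist challenge used bursicon conditioned medium at about half maximal strength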
MITF act = MITF TRPM1 promoter activation in melanoma cells; SK-MEL-5 TRPM1-promoter luciferase, 24 h; % of positive control, neutral wells = 0; activation, % at 12.5 µM; 0.75% of 300,000 active; AID 588334;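 active = mean activation of at least 80% with every replicate also reaching 80%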;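 also: 0% = neutral control wells and 100% = parthenolide positive control wells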
TWEAK Fn14 block = TWEAK-Fn14 signaling inhibition; TWEAK-stimulated Fn14 reporter cells, luciferase luminescence, 8 h; inhibition, % at 10 µM; 2% of 360,000 active; AID 1159606; in the data active = inhibition above about 50%
EBV LMP1 NFkB = Epstein-Barr LMP1 NF-kappaB reporter inhibition; AID 504558; inhibition, % at 12.5 µM; 0.69% of 350,000 active; LMP1-induced NF-kappaB luciferase reporter cells, luminescence; in the data active = inhibition above about 41%;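 also: 0% = neutral control wells and 100% = reference inhibitor control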
TROY signal inh = TROY signaling inhibition; Q293 LMP1-TROYcd NF-kB luciferase reporter, 4 h; inhibition, % at 10 µM; 0.98% of 360,000 active;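 active = compounds whose plate-normalised and pattern-corrected inhibition of the luciferase reporter signal at the single screening dose is 50% or more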
MITF TRPM1 inh = MITF TRPM1 promoter inhibition in SK-MEL-5 cells | SK-MEL-5 TRPM1 promoter luciferase, 24 h | inhibition, % at 12.5 µM | 0.83% of 330,000 active | AID 488899;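 active = mean inhibition across replicates of 60% or more, whatever share of single replicates reaches that level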
Numbers without * were called inactive; ? = inconclusive; / = no result given. An excerpt weighted towards active compounds, which were near 3% of everything screened.

SMILES	LGR2 inh	MITF act	TWEAK Fn14 block	EBV LMP1 NFkB	TROY signal inh	MITF TRPM1 inh
Cc1c(/C=N/Nc2ccc(C(=O)O)cc2)c2ccccc2n1C	-17	90*	-24	-25	-21	-88
CC(C)NC(=O)N(C)C[C@H]1OCCCC[C@H](C)Oc2ccc(NC(=O)CCC(F)(F)F)cc2C(=O)N([C@H](C)CO)C[C@@H]1C	-8	/	/	/	/	/
CNC(=O)C[C@@H]1CC[C@H]2[C@H](COc3ccc(NC(=O)NC(C)C)cc3C(=O)N2C)O1	4	/	/	/	/	/
Cc1cc(C)c(S(=O)(=O)N2CCN(C(=O)c3cc(=O)[nH]c4ccccc34)CC2)c(C)c1	22	1	15	3	-5	4
Cn1cccc1-c1cc(C(=O)N/N=C/c2cc(Br)ccc2O)[nH]n1	36	-63	-21	33	15	62*
COc1ccccc1-n1c(-c2ccccc2)n[nH]c1=S	0	-5	-3	46*	7	6
Cc1ccc(C(=O)Nc2ccc(-c3csc(C)n3)cc2)cc1	-98	34	21	-16	-24	-27
CCC(=O)N(C)C[C@@H]1Oc2cc(-c3ccccc3F)ccc2S(=O)(=O)N([C@H](C)CO)C[C@H]1C	2	/	/	/	/	/
Cc1ccc(S(=O)(=O)N2CCN(c3ncnc4scc(-c5ccccc5)c34)CC2)cc1	17	-30	-3	-8	2	29
CCCN(CCC)c1ncnc2nc[nH]c12	25	/	63*	48*	50*	/
CC1=C(C(=O)OCc2ccc3c(c2)OCO3)C(c2cccc([N+](=O)[O-])c2)NC(=O)N1 (stereo unspecified)	33	7	75*	11	49	-5
CCC(=O)Nc1ccc(NC(=O)c2ccco2)c(OC)c1	/	57	-22	-18	-14	-53
CCOc1ccc(N(CC(=O)Nc2ccccc2OCC)S(=O)(=O)c2c(C)noc2C)cc1	-5	-65	-5	9	20	65*
CN1CCN(C(=O)[C@@H]2[C@@H](CO)[C@@H]3Cn4c(ccc(-c5cccnc5)c4=O)[C@@H]3N2CC2CC2)CC1	-21	/	/	/	/	/
CO[C@H]1CN(C)C(=O)c2ccc(NC(=O)C3CCCC3)cc2OC[C@H](C)N(CCC(F)(F)F)C[C@H]1C	5	/	/	/	/	/
COc1ccc(-c2sc3ccc(N4CCOCC4)cc3c2C#CC(C)(C)O)cc1	0	18	-68	-144	2	-16
CCCCCCCC[n+]1cccc2c3ccccc3ccc21	35	-85	83*	33	54*	86*
COC(=O)c1ccccc1NC(=O)c1ccco1	-4	/	-3	3	9	-3
Cc1cc(C(=O)N/N=C2\CCCC(=O)C2)c(C)n1-c1ccccc1	-6	24	43	-7	75*	-25
O=C(NC(NC(=S)Nc1c(Cl)cccc1Cl)C(Cl)(Cl)Cl)c1cccc([N+](=O)[O-])c1 (stereo unspecified)	11	4	60*	-9	45	-4
Cc1ccc(OCC(=O)Nc2ccc(Cl)cc2)c([N+](=O)[O-])n1	-90	110*	-30	-37	-55	-107
C/C=C/c1cnc2c(c1)C(=O)N([C@@H](C)CO)C[C@@H](C)[C@H](CN(C)C(=O)c1cccc(F)c1)O2	17	/	/	/	/	/
C[C@@H]1CN([C@H](C)CO)C(=O)Cc2cc(NC(=O)Nc3ccccc3)ccc2O[C@@H]1CN(C)C	2	/	/	/	/	/
O=C(O)c1cc(N/N=C/c2ccc3c(c2)OCCO3)ccc1Cl	71*	-83	-13	45*	11	82*
COc1ccccc1C(=O)Nc1nc(-c2ccc3c(c2)OCCO3)cs1	1	/	5	3	51*	/
SMILES	LGR2 inh	MITF act	TWEAK Fn14 block	EBV LMP1 NFkB	TROY signal inh	MITF TRPM1 inh
O=C(Nc1cccc(S(=O)(=O)N2CCCCC2)c1)c1ccc2c(=O)n3c(nc2c1)CCCCC3	41	-49	71*	11	55*	52
CCOC(=O)c1sc(=NC(=O)c2ccc(Cl)s2)n(C)c1C	-68	54	40	-19	54*	-47
CCn1cc(C(=O)NCc2cccs2)c(=O)c2ccc(C)nc21	1	12	4	-1	-6	-13
C=CCNC(=O)c1ccc2c3n(nc2c1)-c1ccc(Cl)cc1CO3	-36	90*	-11	-31	-57	-87
CC(SC#N)C(=O)C12CC3CC(CC(C3)C1)C2 (stereo unspecified)	/	-5	72*	-11	41	6
COc1ccccc1CNC(=O)C[C@H]1C[C@@H]2c3cc(NC(=O)c4cccnc4)ccc3O[C@@H]2[C@@H](CO)O1	11	/	/	/	/	/
CNC(=O)C[C@@H]1CC[C@H]2[C@@H](COc3ccc(NC(=O)c4ccc(F)c(F)c4)cc3C(=O)N2C)O1	-4	/	/	/	/	/
C[C@H](CO)N1C[C@H](C)[C@@H](CN(C)C(=O)c2ccncc2)OCCCC[C@H](C)Oc2ccc(NS(=O)(=O)c3ccc(F)cc3)cc2C1=O	-1	/	/	/	/	/
Cc1nc2ccccc2n1CC(O)COc1ccccc1Cl (stereo unspecified)	-3	-7	54*	19	10	9
CCOC(=O)N1CCC(N2C(=O)c3ccccc3C2Nc2cc(OC)c(OC)c(OC)c2)CC1 (stereo unspecified)	-3	-3	-2	7	9	6
C/C=C/c1ccc([C@H]2[C@@H](CO)N(C(=O)c3cnccn3)C23CN(C(=O)CC)C3)cc1	11	/	/	/	/	/
CC(C)C#Cc1cnc2c(c1)C(=O)N([C@H](C)CO)C[C@@H](C)[C@@H](CN(C)C(=O)Nc1ccccc1)O2	6	/	/	/	/	/
OCCNc1c2ccccc2nc2ccccc12	36	-87	-53	-21	-67	88*
O=C(Nc1cc(C(=O)N2CCCC2)ccc1N1CCCC1)c1ccccc1F	/	-29	11	51*	20	27
CNC(=O)C[C@@H]1CC[C@H]2[C@H](COc3ccc(NC(=O)C4CCCCC4)cc3C(=O)N2C)O1	-13	/	/	/	/	/
CCOC(=O)C1=C(c2ccccc2)NC(=O)NC1c1ccc(O)c(Cl)c1 (stereo unspecified)	6	/	73*	-6	8	9
CS(=O)(=O)N1CC2(C1)[C@H](c1ccccc1)[C@H](CO)N2C(=O)c1ccccc1	1	/	/	/	/	/
C[C@@H]1CN([C@@H](C)CO)C(=O)c2cc(NC(=O)Cc3ccccc3)ccc2O[C@@H]1CN(C)S(=O)(=O)c1cn(C)cn1	-7	/	/	/	/	/
CCCOc1ccc(/C=N/Nc2cc(N3CCOCC3)ncn2)c(O)c1	9	/	-12	2	39	24
O=C(/C=C/c1ccc(Cl)c([N+](=O)[O-])c1)Nc1cccc(NC(=O)c2ccco2)c1	57*	14	55*	7	41	-10
O=C(CSc1ccccn1)Nc1ccc2c(c1)C(=O)c1ccccc1C2=O	-69	95*	-53	-31	-38	-81
CCCOc1ccc(F)cc1-c1cc(C(=O)Nc2cc(OC)c(OC)c(OC)c2)[nH]n1	51*	/	64*	/	9	/
Cc1cc(C)c2c(N)c(C(=O)c3ccccc3Cl)sc2n1	7	-5	11	16	17	3
Cc1csc(NC(=O)c2ccc(OCC3CCCO3)cc2)n1 (stereo unspecified)	?	17	69*	35	23	-14
CCC(C)Oc1cc(-c2ccnc(Nc3cccc(Cl)c3)n2)ccn1 (stereo unspecified)	84*	-19	91*	-105	44	20

Screening results (PubChem)
